The source of these data is PubChem BioAssay (NCATS).

Structures are written as SMILES. Inconclusive results are not listed. A number with no mark means an inactive call. The source made the active and inactive calls. Calls come from the whole dose curve; as a rule, active = well fitted curve in the direction sought with a large enough effect; inconclusive = small, poorly fitted or top-dose-only effect, or another doubt; inactive = no such curve, though single readings can be large; an effect the other way counts as inactive or inconclusive.

One assay relates to CRL-7250. The assay is described as follows: Cytotoxic Profiling of Annotated Libraries Using Quantitative High-Throughput Screening (AID 1296008). For max response: % is set by controls: 0 for no effect and ±100 for the full control effect. Note: nearly all actives have a fitted effect of over 60% in size. Note: potency is the fitted concentration of half-maximal effect. As to conditions: Five cell lines viability, CellTiter-Glo ATP luminescence, 48-72 h; max response: hits give low values. Summed up:
(§1)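 Compounds were pin-transferred onto cells and incubated 48 or 72 hr at 37 degree Celsius, 95% humidity. CellTiter-Glo was added, plates sat 10 min at room temperature, then ATP-coupled luminescence was imaged as the viability read-out.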
For orientation: In ATP-based viability assays light output follows the ATP content of the culture.

Assay [1] relates to HaCat. The description is as above. As to conditions: Five cell lines viability, CellTiter-Glo ATP luminescence, 48-72 h; max response: hits give low values. The method, boiled down:
as §1

Another assay has as its system KB-3-1. Described as above. As to conditions: Five cell lines viability, CellTiter-Glo ATP luminescence, 48-72 h; max response: hits give low values. The method, boiled down:
as §1

The next assay has as its system NIH3T3. The description is as above. As to conditions: Five cell lines viability, CellTiter-Glo ATP luminescence, 48-72 h; max response: hits give low values. The method, boiled down: as §1
Assay [2] deals with HACAT. Description: qHTS assay to identify novel small-molecules to repurpose for Merkel cell carcinoma treatment (AID 1296009). Note: nearly all actives have a fitted effect of over 60% in size. As to conditions: MCC and control cell lines, CellTiter-Glo viability, 72 h; at 44.8 µM (top of the series) unless noted. The method, boiled down:
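Cells exposed to NPC (8-point) and MIPE (11-point) compound dilutions for 72 hr at 37 degree celsius; viability read by CellTiter-Glo luminescence, normalized to no-cell and DMSO in-plate controls.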
On the technique in general: In qHTS, concentration-response curves come from the screen itself.

Another assay concerns C33A. Description: Primary qHTS to identify gynecologic anti-cancer compounds using libraries of approved drugs and bioactive compounds (AID 1345084). Note: % is set by controls: 0 for no effect and ±100 for the full control effect; nearly all actives have a fitted effect of over 55% in size. As to conditions: Gynecologic cancer cell panel viability, ATPlite luminescence, 48 h; series mostly up to 57.5 µM. The method, boiled down:
(§2)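 Cytotoxicity screen measuring ATP content by luciferase luminescence. Each compound is applied at five concentrations for 48 h at 37 C with 5% CO2.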

Another assay relates to CAOV3. Described as above. As to conditions: Gynecologic cancer cell panel viability, ATPlite luminescence, 48 h; series mostly up to 57.5 µM. The method, boiled down:
as §2

The test system of a further assay is CASKI. The assay is described as above. As to conditions: Gynecologic cancer cell panel viability, ATPlite luminescence, 48 h; series mostly up to 57.5 µM. Summed up: as §2
Another assay relates to Es-2. Described as above. As to conditions: Gynecologic cancer cell panel viability, ATPlite luminescence, 48 h; series mostly up to 57.5 µM. Summed up:
as §2

Another assay deals with HeLa. The assay is described as above. As to conditions: Gynecologic cancer cell panel viability, ATPlite luminescence, 48 h; series mostly up to 57.5 µM. Summed up:
as §2

The test system of the next assay is Hek293T. The description is as above. As to conditions: Gynecologic cancer cell panel viability, ATPlite luminescence, 48 h, control line for the selectivity index; series mostly up to 57.5 µM. The method, boiled down: as §2
A further assay concerns JEG-3. The assay is described as above. As to conditions: Gynecologic cancer cell panel viability, ATPlite luminescence, 48 h; series mostly up to 57.5 µM. The method, boiled down: as §2
The next assay has as its system OV90. The assay is described as above. As to conditions: Gynecologic cancer cell panel viability, ATPlite luminescence, 48 h; series mostly up to 57.5 µM. The method, boiled down:
as §2

For a further assay, the system named is PA-1. Described as above. As to conditions: Gynecologic cancer cell panel viability, ATPlite luminescence, 48 h; series mostly up to 57.5 µM. Summed up:
as §2

For `CC(C)Nc1nc(Nc2ccccc2)nc(-c2ccccc2)n1`, the figures for the max response in the assay on CRL-7250, with KB-3-1 and in the assay with NIH3T3 were -10.5%, -2.52% and -18.6%, respectively. Further, the call in the assay with HaCat [1] and with HACAT [2] was inactive. The Potency entry in the assay on C33A, in the assay on CAOV3, with CASKI, in the assay with Es-2, in the assay with HeLa and in the assay with Hek293T was “inactive” each time. Further, the Potency entry in the assay on JEG-3, in the assay on OV90 and in the assay with PA-1 was “inactive” in each case.

For `CN1CC2CN(c3ccc4oc5ccccc5c(=O)c4c3)CC2C1` (configuration not stated), the max response in the assay on CRL-7250 is -0.983%; in the assay on KB-3-1, -11.6%; in the assay on NIH3T3, -10.4%. Besides, in the assay with HaCat [1], the call was inactive. The outcome with HACAT [2] was “inactive [at 17.4 µM]”. Besides, the Potency result in the assay on CAOV3, with Es-2, with HeLa, with Hek293T, in the assay with JEG-3 and in the assay on PA-1 was “inactive” throughout.

For `O=C(NCCCNc1nc(Nc2cccc(CN3CCOCC3)c2)ncc1C1CC1)C1CCC1`, the Potency in the assay with CRL-7250 is 5.8 µM (active); in the assay with KB-3-1, 20.6 µM (active); in the assay with NIH3T3, 4.61 µM (active). The call with HaCat [1] and in the assay on HACAT [2] was inactive. The Potency result in the assay on C33A, with CASKI, in the assay on Es-2, with Hek293T, with JEG-3 and in the assay on OV90 was “inactive” throughout.

Regarding `CC[C@H](C)/C=C(C)/C=C/C1=CC2=CC(=O)[C@]3(C)OC(=O)[C@@H](C(C)=O)[C@@H]3C2=CO1`, the max response was -1.79% with CRL-7250, 4.01% with KB-3-1 and -1.49% in the assay with NIH3T3. Besides, the outcome in the assay with HaCat [1] and with HACAT [2] was inactive. For the same compound, the Potency entry in the assay with C33A, in the assay with CASKI, in the assay on Es-2, in the assay with HeLa, with Hek293T and in the assay with JEG-3 was “inactive” each time. The Potency result with OV90 and in the assay with PA-1 was “inactive” in each case.

In the case of `CCCC(=O)C1(c2ccccc2)CCN(C(=O)[C@@H](Cc2ccc(OC)cc2)NC(=O)[C@@H](N)Cc2cncn2C)CC1`, the max response in the assay on CRL-7250 is 3.05%; with KB-3-1 it was -9.44%; in the assay on NIH3T3 it was -0.497%. In addition, the outcome with HaCat [1] and with HACAT [2] was inactive. The Potency entry with C33A, in the assay on CASKI, in the assay on Es-2, in the assay with HeLa, in the assay on Hek293T and in the assay with JEG-3 was “inactive” in each case. Also, the Potency entry in the assay on OV90 and in the assay on PA-1 was “inactive” throughout.

As for `CC(=O)O[C@H]1[C@@]2(O)C[C@H](C)[C@H](OC(=O)c3ccccc3)[C@@H]2[C@@H](OC(=O)CO)[C@]2(OC(C)=O)C[C@H]3C(=O)C(C)(C)C[C@@H]3[C@@]1(C)[C@H]2OC(C)=O`, the results for the max response in the assay on CRL-7250, in the assay on KB-3-1 and with NIH3T3 were -5.8%, -0.153% and 1.84%, respectively. Moreover, the outcome with HaCat [1] was inactive. Moreover, the outcome with HACAT [2] is “inactive [at 17.4 µM]”. Further, the Potency result with C33A, in the assay with CAOV3, with CASKI, with HeLa, with Hek293T and with JEG-3 was “inactive” in each case. The Potency result with OV90 and with PA-1 was “inactive” in each case.

For `CC(=O)OC1CC(C)(C(=O)O)CC2C3=CC(=O)C4C5(C)CCC(OC6OC(C(=O)O)C(O)C(O)C6OC6OC(C(=O)O)C(O)C(O)C6O)C(C)(C)C5CCC4(C)C3(C)CCC12C` (configuration not stated), the max response with CRL-7250 was -2.54%; with KB-3-1, 3.1%; with NIH3T3 it was 1.8%. The outcome in the assay with HaCat [1] was inactive. In addition, in the assay on HACAT [2], the outcome was “inactive [at 9.27 µM]”. For the same compound, the activity change, negative = cytotoxicity in the assay with C33A was 10.4% [at 11.6 µM]; in the assay on CASKI, 12.9% [at 11.6 µM]; with Es-2 it was 12.5% [at 11.6 µM]; with HeLa, 14.8% [at 11.6 µM]; in the assay on Hek293T it was 7.86% [at 11.6 µM]; in the assay on JEG-3 it was 5.64% [at 11.6 µM]. For the same compound, the activity change, negative = cytotoxicity in the assay on OV90 was 2.42% [at 11.6 µM]; in the assay with PA-1, 22.8% [at 11.6 µM].

For `C=C1CC[C@H]2C(=C)CC[C@H]3C(=C)C(=O)O[C@@H]3[C@@H]12`, the figures for the max response with CRL-7250, in the assay with KB-3-1 and in the assay with NIH3T3 were -11.6%, -8.05% and -3.18%, respectively. Besides, the outcome with HaCat [1] and in the assay with HACAT [2] was inactive. Moreover, the Potency result with C33A, with CASKI, in the assay with Es-2, with HeLa, with Hek293T and in the assay with JEG-3 was “inactive” throughout. Moreover, the Potency result in the assay with OV90 and with PA-1 was “inactive” throughout.

For the compound `COc1cc(O)cc(/C=C/c2cccc(O)c2)c1`, the max response in the assay on CRL-7250 is 0.366%; with NIH3T3, -7.28%. For the same compound, the outcome in the assay with HaCat [1], in the assay with KB-3-1 and in the assay on HACAT [2] was inactive. Further, the Potency entry in the assay with C33A, in the assay on CASKI, with Es-2, with HeLa, in the assay with Hek293T and in the assay with JEG-3 was “inactive” each time. Further, the Potency result in the assay on OV90 and with PA-1 was “inactive” each time.

As for `O=C(Nc1cccnc1)c1cc(-c2ccnc(F)c2)ccc1OCc1ccccc1`, the max response was -1.07% in the assay with CRL-7250, 6.84% with KB-3-1 and 4.92% in the assay with NIH3T3. Also, the outcome in the assay on HaCat [1] and with HACAT [2] was inactive. The Potency result with C33A, in the assay on CASKI, in the assay with Es-2, in the assay with HeLa, with Hek293T and in the assay with JEG-3 was “inactive” in each case. Moreover, the Potency entry in the assay on OV90 and in the assay on PA-1 was “inactive” each time.

Take `CN(C)c1ccc(NC(=O)NS(=O)(=O)c2ccc(Cl)cc2)cc1`: the max response in the assay on CRL-7250 was -11.7%; in the assay with NIH3T3, -5.53%. The compound was classed as inactive in the assay with HaCat [1], in the assay on KB-3-1 and with HACAT [2]. The Potency result with C33A, with CASKI, in the assay on Es-2, with HeLa, in the assay with Hek293T and in the assay on JEG-3 was “inactive” each time. In addition, the Potency entry in the assay on OV90 and with PA-1 was “inactive” throughout.

With `COc1ccc(NC(=O)c2ccc(-c3ccc(-c4nnc(C)o4)cc3C)cc2)cc1N1CCN(C)CC1`, the max response in the assay with CRL-7250 was 2.13%; in the assay on KB-3-1, 2.03%; with NIH3T3, -14.5%. For the same compound, the outcome in the assay with HaCat [1] and in the assay with HACAT [2] was “inactive; activator” in each case. Besides, the Potency entry with C33A, with CASKI, with Es-2, in the assay with HeLa, in the assay on Hek293T and in the assay on JEG-3 was “inactive” in each case. In addition, the Potency entry in the assay with OV90 was “inactive”.

Turning to `O=C(NCCCn1ccnc1)c1cc(-c2ccco2)on1`, the max response with CRL-7250 was -18.4%; with KB-3-1 it was -0.296%; in the assay with NIH3T3 it was 2.29%. The outcome with HaCat [1] and in the assay with HACAT [2] was inactive. Also, the Potency result with C33A, in the assay with CASKI, with HeLa, in the assay with Hek293T, in the assay with JEG-3 and in the assay with OV90 was “inactive” each time.

As for `CCC(CC)Nc1nc(C)c(-c2ccc(OC(F)(F)F)cc2OC)nc1OC`, the figures for the max response with CRL-7250, in the assay on KB-3-1 and with NIH3T3 were -15%, 0.138% and 0.268%, respectively. Besides, the compound was called inactive with HaCat [1] and with HACAT [2]. For the same compound, the Potency result in the assay with C33A, in the assay with CAOV3, with CASKI, in the assay on Es-2, in the assay with HeLa and in the assay with Hek293T was “inactive” in each case. In addition, the Potency result with JEG-3, with OV90 and with PA-1 was “inactive” each time.
